Sampled rows, rich in hits. Any-hit rate of the full collection: about 1.2%.
Avidin fluor – green autofluorescence of compounds with avidin beads – biophysical, 488/530 nm, flow cytometry, artefact control, profiling panel; actives 0.38% (n = 220,000); compound fluorescence 488/530 nm; hits give high values; fluorescence (KMESF) at 10 µM; in the data active = fluorescence above about 47
GSH fluor – compound fluorescence on glutathione beads, profiling panel, artefact control, biophysical, 488/530 nm, flow cytometry | GSH beads flow cytometry, compound fluorescence 488/530 nm; hits give high values | fluorescence (KMESF) at 10 µM | actives 0.25% (n = 190,000) | AID 1776, 2009; in the data active = fluorescence above about 89;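 note: glutathione beads carrying GST-tagged Bcl family fusion proteins plus one bare bead set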
RGS16-Gao – modulators of RGS16 binding to Galphao, primary screen, biochemical, human proteins, multiplexed bead flow cytometry | Regulator of G-protein signaling 16 (Homo sapiens) + Guanine nucleotide-binding protein … | bead-based flow cytometry RGS16-Galphao binding, fluorescence; actives lie on both sides | binding response (% of control), % at 10 µM | actives 0.38% (n = 220,000) | AID 1441, 2008;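 note: Galphao activated by GDP with aluminum fluoride before binding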
Target sequence (O15492 whole entry, looked up): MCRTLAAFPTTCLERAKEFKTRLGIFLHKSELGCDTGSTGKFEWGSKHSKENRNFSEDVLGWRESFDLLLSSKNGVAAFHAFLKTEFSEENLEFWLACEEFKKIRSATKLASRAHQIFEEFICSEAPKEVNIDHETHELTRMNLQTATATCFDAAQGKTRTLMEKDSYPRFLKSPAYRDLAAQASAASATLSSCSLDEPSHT
Target sequence (P09471 whole entry, looked up): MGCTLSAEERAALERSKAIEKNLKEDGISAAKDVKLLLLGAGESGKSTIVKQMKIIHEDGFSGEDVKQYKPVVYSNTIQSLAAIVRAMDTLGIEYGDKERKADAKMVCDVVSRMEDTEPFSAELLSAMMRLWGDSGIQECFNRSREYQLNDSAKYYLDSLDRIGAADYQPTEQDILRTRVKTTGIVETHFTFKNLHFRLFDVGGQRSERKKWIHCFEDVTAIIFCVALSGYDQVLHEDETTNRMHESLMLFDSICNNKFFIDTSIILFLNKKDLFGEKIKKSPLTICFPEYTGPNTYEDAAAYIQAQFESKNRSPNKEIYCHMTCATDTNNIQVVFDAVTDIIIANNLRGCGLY
RGS7-Gao – RGS7-Galphao binding modulators, primary screen, biochemical, multiplexed bead flow cytometry. Guanine nucleotide-binding protein G(o) subunit alpha (Homo sapiens), P09471. actives lie on both sides. actives 0.35% (n = 220,000). AID 1439, 2008. binding response (% of control), % at 10 µM; in the data active = binding response below about 49% or above about 150%; inconclusive = no clear call, values can overlap the other calls; inactive = in between;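 note: fluorescent Galphao held in activated GDP-AlF4 state binding bead-coupled RGS7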
Target sequence (P09471 whole entry, looked up): as above
RGS8-Gao – RGS8-Galphao binding modulators, primary screen, biochemical, multiplexed bead flow cytometry | response (percent of control binding), % at 10 µM | actives 0.34% (n = 220,000) | Guanine nucleotide-binding protein G(o) subunit alpha (Homo sapiens), P09471 | actives lie on both sides | AID 1423, 2008; in the data active = response below about 60% or above about 140%; inactive = in between;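 note: Galphao activated as the GDP aluminium fluoride complex binding bead-coupled RGS8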
RGS4-Gao reg – modulators of RGS4 binding to Galphao, primary screen, biochemical, multiplexed bead flow cytometry; AID 1415, 2008; actives lie on both sides; actives 0.33% (n = 220,000); binding response (% of control), % at 10 µM; in the data active = binding response below about 49% or above about 150%; inactive = in between;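 note: fluorescent Galphao activated with aluminum fluoride binding bead-coupled RGS4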
RGS-Gao – modulators of RGS–Galpha-o binding, primary screen, biochemical, multiplexed beads, flow cytometry, RGS4/7/8/16/19; actives 99% (n = 1,600); multiplexed bead flow cytometry; RGS4–Galpha-o binding response, % at 10 µM; shares compounds with RGS16-Gao;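 note: fluorescently labeled Galpha-o bound to GDP with aluminium fluoride binding biotinylated RGS beads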
Avidin counter – disruption of biotin probe capture by avidin, counter-screen for RGS protein interaction modulators, biochemical, flow cytometry, bead-based; shares compounds with RGS16-Gao; inhibition, % at 10 µM; AID 1783, 2009; 1,700 tested, under 10 active; streptavidin beads, fluorescein-biotin binding;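 active = inhibition above 50%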;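 note: median green fluorescence of gated singlet beads compared with DMSO control wells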
RGS8-Gao confirm – RGS8-Galphao binding modulators, confirmation, biochemical, multiplexed bead flow cytometry, single concentration; shares compounds with RGS16-Gao; bead-based flow cytometry RGS8-Galphao binding, fluorescence; actives lie on both sides; binding response (% of control), % at 10 µM; actives 3% (n = 1,700); in the data active = binding response below about 72% or above about 130%; inactive = in between;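 note: Galphao activated as GDP AlF4 complex before binding bead RGS8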
RGS7-Gao single – RGS7-Galphao binding modulators, confirmation, biochemical, multiplexed bead flow cytometry, single concentration; response (percent of control binding), % at 10 µM; shares compounds with RGS16-Gao; AID 1837, 2009; actives 7.8% (n = 1,700); bead-based flow cytometry RGS7-Galphao binding; actives lie on both sides; in the data active = response below about 75% or above about 130%; inactive = in between;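 note: fluorescent Galphao activated with GDP and aluminum fluoride binding bead-coupled RGS7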
RGS16-Gao single – modulators of RGS16-Galphao protein binding, confirmation, biochemical, single concentration, multiplexed bead flow cytometry | actives 4% (n = 1,700) | response (% of control binding), % at 10 µM | bead-based flow cytometry; actives lie on both sides | AID 1838, 2009 | shares compounds with RGS16-Gao; in the data active = response below about 74% or above about 130%; inactive = in between;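 note: Galphao activated as the GDP aluminium fluoride complex binding bead-coupled RGS16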
RGS4-Gao single – modulators of RGS4-Galphao protein binding, confirmation, biochemical, single concentration, multiplexed bead flow cytometry. shares compounds with RGS16-Gao. actives lie on both sides. binding response (% of control), % at 10 µM. actives 4% (n = 1,700); in the data active = binding response below about 74% or above about 130%; inactive = in between
RGS19-Gao conf – regulators of RGS19-Galphao binding, confirmation, biochemical, single point, multiplexed bead flow cytometry; shares compounds with RGS16-Gao; bead-based flow cytometry RGS19-Galphao binding; actives lie on both sides; response (percent of control binding), % at 10 µM; actives 5% (n = 1,700); in the data active = response below about 50% or above about 160%; inactive = in between
Hits are given with their value; i = inactive; ? = inconclusive; nt = no result shown; [ ] = another dose, or the depositor's remark. Unless noted, the rule behind the calls is not given here.

SMILES	Avidin fluor	GSH fluor	RGS16-Gao	RGS7-Gao	RGS8-Gao	RGS4-Gao reg	RGS-Gao	Avidin counter	RGS8-Gao confirm	RGS7-Gao single	RGS16-Gao single	RGS4-Gao single	RGS19-Gao conf
CCOC(=O)C(=O)Nc1ccccc1C(N)=O	nt	i	nt	nt	nt	nt	nt	i	i	i	i	i	i
CCN1C(=O)C(CC(=O)Nc2ccc(OC)cc2)N(Cc2ccco2)C1=S (stereo not drawn)	i	i	i	i	143[activator]	i	116	i	i	i	i	i	i
CCCCCNC(=O)c1cc(S(=O)(=O)N2CCCC2)ccc1F	i	i	22	i	i	i	84	i	i	i	i	i	i
COCc1cc(C)nc(OCC(=O)N/N=C/c2ccc(O)cc2O)c1C#N	i	i	i	i	55	i	55	i	i	i	i	i	i
CCOC(=O)c1c(C)[nH]c(C(=O)COC(=O)C2CC(=O)N(Cc3ccccc3)C2)c1C (stereo not drawn)	97	239	i	218.2[activator]	163.2[activator]	166.2[activator]	nt	i	i	i	i	i	i
CN(C)C(=S)Nc1ccc2c(c1)OCO2	i	i	i	i	i	i	nt	nt	nt	nt	nt	nt	nt
NC(=S)NN=C(Cc1ccccc1)Cc1ccccc1	i	i	i	i	i	i	nt	nt	nt	nt	nt	nt	nt
O=C(NCc1ccccn1)C1CCN(Cc2cnn(-c3ccccc3)c2-n2cccc2)CC1	nt	i	nt	nt	nt	i	nt	i	i	i	i	i	i
COc1cccc(-c2noc(CCCC(=O)N3CCOCC3)n2)c1	i	i	i	i	i	i	nt	nt	nt	nt	nt	nt	nt
CCOc1ccc(NC(=O)NC(=O)N(C(C)C)S(C)(=O)=O)cc1	i	i	i	i	i	i	nt	nt	nt	nt	nt	nt	nt
Cc1ccccc1OCCCC(=O)Nc1nncs1	i	i	i	i	i	i	nt	nt	nt	nt	nt	nt	nt
O=C(NCC1CCCO1)C1CCN(C2CCN(C3CCCCCC3)CC2)CC1 (stereo not drawn)	i	i	i	i	i	i	nt	nt	nt	nt	nt	nt	nt
Cc1cc(N2CCN(c3ccccc3)CC2)nc(-c2ccccc2O)n1	i	i	i	i	i	38	nt	i	i	i	i	i	i
C=C(C)c1cccc(C(C)(C)NC(=O)NCCCN2CCCC2=O)c1	i	i	i	i	i	i	nt	nt	nt	nt	nt	nt	nt
O=C(Nc1ccccc1)N1CCCC1	nt	i	nt	nt	nt	nt	nt	i	i	i	i	i	i
CCCCN(C)CCNC(=O)C(NC(=O)C1CCC(C)CC1)C(C)C (stereo not drawn)	nt	i	i	i	i	i	nt	nt	nt	nt	nt	nt	nt
CCOc1ccc(C(=O)Nc2ncccc2Cl)cc1	i	i	i	i	i	i	nt	nt	nt	nt	nt	nt	nt
COc1ccccc1N(Cc1cc(=O)[nH]c2ccccc12)C(=O)c1ccccc1	i	nt	i	?	i	i	nt	nt	nt	nt	nt	nt	nt
COc1ccccc1NC(=S)N1CCN(C(=O)C2CCCO2)CC1 (stereo not drawn)	i	i	i	i	i	i	nt	nt	nt	nt	nt	nt	nt
CCn1c(SCC(=O)Nc2nnc(C)s2)nnc1-c1ccncc1	nt	i	nt	nt	nt	nt	nt	i	i	i	i	i	i
COc1ccccc1C(CC(=O)Nc1ccc(C)c(C)c1)c1ccc(OC(C)C)cc1 (stereo not drawn)	i	i	197.2[activator]	i	i	i	114.5	i	i	i	i	i	i
CCOCC(=O)Nc1cc(C(=O)OC)cc(C(=O)OC)c1	i	i	203.4[activator]	i	i	i	110.2	i	i	i	i	i	i
CCOC(=O)C1=C(N)N(c2cc(S(=O)(=O)N3CCOCC3)ccc2Cl)C(=O)C1	i	i	i	i	i	i	nt	nt	nt	nt	nt	nt	nt
CCOC(=O)c1ccccc1NC(=O)Cn1cnc2c(nnn2-c2ccc(C)cc2)c1=O	i	i	i	i	i	i	nt	nt	nt	nt	nt	nt	nt
CCN1CC=C2C(C#N)=C(N)C(C#N)(C#N)C(CCc3ccccc3)C2C1 (stereo not drawn)	i	i	i	i	i	i	nt	nt	nt	nt	nt	nt	nt
SMILES	Avidin fluor	GSH fluor	RGS16-Gao	RGS7-Gao	RGS8-Gao	RGS4-Gao reg	RGS-Gao	Avidin counter	RGS8-Gao confirm	RGS7-Gao single	RGS16-Gao single	RGS4-Gao single	RGS19-Gao conf
O=C(O)Cc1ccc(OCc2ccc(Cl)nc2)cc1	i	i	i	i	i	i	nt	nt	nt	nt	nt	nt	nt
COc1ccc(N(CC(=O)Nc2cc(C)on2)S(=O)(=O)c2cc(C)ccc2C)cc1	i	i	i	i	i	i	nt	nt	nt	nt	nt	nt	nt
O=C1C(C=NCc2ccco2)=C(O)c2ccccc21	i	i	-57	i	i	i	90	i	i	i	i	i	i
O=C(CN1N=C(c2ccc(Cl)cc2)CCC1=O)NCCN1CCc2ccccc2C1	i	i	-2.4	4.0	13	14	nt	i	i	i	i	i	i
Cc1cccc(N2CCN(C(=O)Cn3sc4nc(C)cc(C)c4c3=O)CC2C)c1 (stereo not drawn)	i	i	22	i	i	i	94	i	63	i	12	i	2.5
NS(=O)(=O)c1cc(C(=O)OCC(=O)c2ccc3c(c2)OCCO3)ccc1Cl	51	i	i	179[activator]	i	i	106	i	i	i	i	i	i

Screening results: PubChem, NMMLSC
